# High-throughput results as filed in PubChem BioAssay.
# GSTO1 inh: inhibitors of recombinant GSTO1, primary screen, counter-screen for RBBP9 inhibitor project, biochemical, fluorescence polarization; activity-based probe fluorescence polarization; inhibition, % at 5.96 µM; hit rate 1.1% among 300,000; AID 1974, 2009;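 active means inhibition above the campaign mean inhibition plus 3 SD, cut at about 35% in these data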
# PME-1 primary: PME-1 inhibitors via competitive probe labeling, primary screen, biochemical, fluorescence polarization, FP-Rh probe, HTS; inhibition, % at 5.9 µM; Protein phosphatase methylesterase 1 (Homo sapiens), Q9Y570; hit rate 0.53% among 320,000; recombinant PME-1; AID 2130, 2009;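 active means inhibition above the campaign mean of all compounds plus 3 SD, cut at about 26% in these data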;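 further: competitive labeling of PME-1 active site by serine hydrolase directed probe; inhibitors block probe labeling so polarization falls and inhibition rises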
# Target sequence (Q9Y570 whole entry, looked up): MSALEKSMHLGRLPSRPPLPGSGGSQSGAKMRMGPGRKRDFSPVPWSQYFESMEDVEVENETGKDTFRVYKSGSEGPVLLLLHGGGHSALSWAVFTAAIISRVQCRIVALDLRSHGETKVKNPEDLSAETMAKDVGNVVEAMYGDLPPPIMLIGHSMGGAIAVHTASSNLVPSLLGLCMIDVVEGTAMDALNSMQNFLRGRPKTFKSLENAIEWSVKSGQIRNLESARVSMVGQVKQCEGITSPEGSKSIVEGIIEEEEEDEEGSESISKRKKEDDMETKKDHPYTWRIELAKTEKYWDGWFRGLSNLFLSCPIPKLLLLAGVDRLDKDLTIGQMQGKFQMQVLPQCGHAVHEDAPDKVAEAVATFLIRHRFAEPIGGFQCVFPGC
# Fam108B inh: mouse Fam108B serine hydrolase inhibitors, primary screen, counter-screen for RBBP9 inhibitor project, biochemical, fluorescence polarization | recombinant Fam108B, FP-Rh probe fluorescence polarization | inhibition, % at 9.51 µM | hit rate 0.33% among 300,000 | AID 1947, 2009;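 active means inhibition above the screen mean inhibition plus 3 SD, computed separately per campaign, cut at about 18% in these data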;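 further: inhibitors lower polarization as less probe binds the enzyme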
# LYPLA2 inh: LYPLA2 inhibitors, primary screen, counter-screen for PME1 inhibitor project, biochemical, fluorescence polarization, FP-Rh probe ABPP. Acyl-protein thioesterase 2 (Homo sapiens), O95372. recombinant LYPLA2. inhibition, % at 5.9 µM. hit rate 0.38% among 320,000;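 active means inhibition above the screen-wide mean plus 3 SD, limit set per campaign, cut at about 26% in these data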
# LYPLA1 counter: LYPLA1 inhibitors, primary screen, counter-screen for PME1 inhibitor project, biochemical, fluorescence polarization, FP-Rh probe ABPP; Acyl-protein thioesterase 1 (Homo sapiens), O75608; AID 2174, 2009; inhibition, % at 5.9 µM; hit rate 0.16% among 320,000; recombinant LYPLA1;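 active means inhibition above the mean of all tested compounds plus 3 SD, set per campaign, cut at about 14% in these data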;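 further: inhibitors block serine hydrolase probe labeling of LYPLA1 so polarization falls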
# PAD4 FP inh: human PAD4 inhibitors, primary screen, biochemical, fluorescence polarization, 1536-well format; Protein-arginine deiminase type-4 (Homo sapiens), Q9UM07; recombinant PAD4, RCA probe fluorescence polarization; inhibition, % at 6.36 µM; hit rate 0.41% among 330,000;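 active means percent inhibition above a cutoff equal to the mean of all tested compounds plus 3 SD, cut at about 15% in these data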
# Fam108b inh conf: mouse Fam108b serine hydrolase inhibitors, confirmation, counter-screen for RBBP9 inhibitor project, biochemical, fluorescence polarization, triplicate. shares compounds with Fam108B inh. recombinant Fam108b, FP-Rh probe fluorescence polarization. inhibition, % at 9.51 µM. hit rate 44% among 930;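 active means inhibition above a limit from the primary screen, the mean over all compounds plus 3 SD, cut at about 19% in these data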;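 further: inhibitors free the probe so polarization falls as inhibition rises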
# Fam108b ABPP HTS: inhibition of mouse Fam108b by HTS hits, late-stage follow-up, biochemical, gel-based ABPP, soluble recombinant form | shares compounds with Fam108B inh | fluorophosphonate probe | inhibition, % at 20 µM | hit rate 44% among 260; in the data active means inhibition above about 40%
# Numbers stand for hits; – = inactive; · = no result shown. Shown are actives, neighbours in structure and some others; about 1.8% of the full set was active somewhere.
SMILES,GSTO1 inh,PME-1 primary,Fam108B inh,LYPLA2 inh,LYPLA1 counter,PAD4 FP inh,Fam108b inh conf,others
CC1CCCC(C)N1C(=O)COC(=O)CCC(=O)c1ccc(F)cc1 (stereo not drawn),·,·,·,·,·,–,·,
CCOC(=O)C1=C(C)NC(=O)NC1c1c(O)ccc2ccccc12 (stereo not drawn),–,–,–,–,–,–,·,
O=C(C1CCN(S(=O)(=O)Cc2ccccc2)CC1)N1CCN(c2ncccn2)CC1,–,–,–,–,–,–,·,
CC(NC(=O)COc1ccccc1)C1COc2ccccc2O1 (stereo not drawn),–,–,–,–,–,–,·,
COc1ccc(-c2cc(=O)n(-c3ccc([N+](=O)[O-])cc3)[nH]2)cc1,53.5,–,–,–,–,36.2,·,
CC(OC(=O)c1ccccc1C(=O)N(C)c1ccccc1)C(=O)Nc1ccc(C(N)=O)cc1 (stereo not drawn),–,–,–,–,–,–,·,
Clc1ccc(C2Nc3cccc4cccc(c34)N2)cc1Cl,–,–,24,–,–,–,21,
CCN(c1ccccc1)S(=O)(=O)c1ccc(NC(=O)c2nc(S(C)(=O)=O)ncc2Cl)cc1,–,–,38,–,–,–,37,Fam108b ABPP HTS=80
CC1CCCC(N2CCN(C(=O)c3ccccc3F)CC2)C1 (stereo not drawn),–,–,–,–,–,–,·,
O=C(NN=Cc1ccc(O)cc1)c1cccc(NN=Cc2ccc(O)cc2)c1,·,·,·,·,·,·,·,Fam108b ABPP HTS=95
CSC[C@@H]1NC(=S)N(c2ccc(C)cc2)C1=O,–,60,31,–,–,–,50,Fam108b ABPP HTS=40
Cc1ccc(C(=O)NCCNc2ccc([N+](=O)[O-])cc2C(F)(F)F)cc1,–,–,–,–,–,–,·,
COc1ccc(CN2CCCC(C(=O)Nc3cccc(-n4cnnn4)c3)C2)c(C)c1C (stereo not drawn),–,–,–,–,–,–,·,
O=C(Nc1cccc(C(F)(F)F)c1)c1cc[n+]([O-])cc1,–,–,–,–,–,–,·,
CCOc1ccccc1C(C(=O)NC1CCCCC1)N(C(=O)c1csnn1)C1CC1 (stereo not drawn),–,–,–,–,–,–,·,
Cc1nnc(SCC(=O)Nc2ccc(O)cc2)c2ccccc12,–,–,–,–,–,–,·,
COc1cc(OC)c2nc(C)c3c(c2c1)N(c1ccc(O)cc1)CC3,–,–,–,–,–,–,·,
COc1cc(CNC(C)c2ccccc2)cc(Br)c1OCc1ccccc1 (stereo not drawn),–,–,–,–,–,–,·,
COc1ccc(OC)c(Nc2nc(-c3sc(N)nc3C)cs2)c1,–,–,21,–,–,–,–,
CCOC(=O)/C(=N\Nc1ccc(OC)cc1)c1csc(Nc2ccccc2)n1,–,–,23,–,–,–,–,
CC(=NNC(=O)c1cccc(Cl)c1)C1C(=O)c2ccccc2C1=O,·,·,·,·,·,·,·,Fam108b ABPP HTS=–
Cc1cccc(NC(=O)COc2ccccc2C(=O)NC(C)c2ccccc2)c1 (stereo not drawn),–,–,–,–,–,–,·,
COc1ccccc1NC(=O)c1cc2cc(Br)ccc2cc1O,–,–,38,–,–,–,–,
O=C(O)c1ccc(NC(=O)c2cccc(C(=O)Nc3ccc(C(=O)O)cc3)n2)cc1,–,–,21,–,–,–,–,
N#CC1=C(c2ccccc2)/C(=C/c2ccccc2)OC1=O,–,–,19,–,–,–,23,
O=Cc1cccc(Oc2ncccn2)c1,–,–,–,–,–,–,·,
CCC(Oc1ccccc1)C(=O)Nc1ccsc1C(=O)OC (stereo not drawn),–,–,–,–,–,–,·,
CN1CCN(c2nc3ccccc3nc2C(C#N)S(=O)(=O)c2ccccc2)CC1 (stereo not drawn),–,–,–,–,–,–,·,
